Assay results as given in the supplement of paper PMC10849652.
Of roughly 8,800 targets only a part is listed; those with a hit were picked by preference. About 0.5% of all pairs of compound and target were hits. Values without a mark were called inactive.

How the values were obtained:
Assay in all cases: log2 fold change, soluble protein after heating vs DMSO (PISA); higher = thermal stabilisation; K562 lysate, 10 uM; active = over 0.2 and 3.5 SD of the protein, either way, in both replicates (recomputed)
[1] = compound: CS(=O)(=O)CCNCc1ccc(-c2ccc3ncnc(Nc4ccc(OCc5cccc(F)c5)c(Cl)c4)c3c2)o1 [lapatinib]
How it was run: (§1)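 Pellets of K562 cells were dounce-homogenised in PBS pH 7.4 with 1 mM MgCl2, and the crude extract was held at 1 mg/mL protein for a 30 min treatment with 10 μM compound. Aliquots were heated for 3 min over 48°C-58°C and pooled before NP-40 was added to 0.5% at 4°C. The supernatant from 21,000xg for 90 min was quantified by TMTpro 16plex LC-MS/MS with channel sums equalised. Values are reported from duplicates as log-two fold change in thermal stability relative to solvent controls.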

[2] = compound: CS(=O)(=O)N1CCN(Cc2cc3nc(-c4cccc5[nH]ncc45)nc(N4CCOCC4)c3s2)CC1 [pictilisib]
How it was run: as §1

[3] = compound: C[C@@H](Oc1cc(-c2cnn(C3CCNCC3)c2)cnc1N)c1c(Cl)ccc(F)c1Cl [crizotinib]
How it was run: as §1

[4] = compound: C[C@H](C1=CC=C(C=C1)C(=O)NC2=C3C=CNC3=NC=C2)N
How it was run: as §1

[5] = compound: C[C@H](Nc1ncnc2nc[nH]c12)c1cc2cccc(Cl)c2c(=O)n1-c1ccccc1 [duvelisib]
How it was run: as §1

[6] = compound: Cc1cc(Nc2cc(CN3CCOCC3)c3nc(C)c(Cc4ccc(Cl)cc4F)n3n2)n[nH]1 [gandotinib]
How it was run: as §1

[7] = compound: Cc1cc(Nc2cc(N3CCN(C)CC3)nc(Sc3ccc(NC(=O)C4CC4)cc3)n2)n[nH]1 [tozasertib]
How it was run: as §1

[8] = compound: Cc1ccc(-n2nc(C(C)(C)C)cc2NC(=O)Nc2ccc(OCCN3CCOCC3)c3ccccc23)cc1 [doramapimod]
How it was run: as §1

[9] = compound: Cc1ccc(NC(=O)c2ccc(CN3CC[C@H](N(C)C)C3)c(C(F)(F)F)c2)cc1Nc1nccc(-c2cncnc2)n1 [bafetinib]
How it was run: as §1

[10] = compound: Cc1cccc(CC(=O)N2CCc3c2ccc(-c2cn(C)c4ncnc(N)c24)c3F)n1
How it was run: as §1

Sequence of UniProt P04406 (P04406 whole entry, looked up): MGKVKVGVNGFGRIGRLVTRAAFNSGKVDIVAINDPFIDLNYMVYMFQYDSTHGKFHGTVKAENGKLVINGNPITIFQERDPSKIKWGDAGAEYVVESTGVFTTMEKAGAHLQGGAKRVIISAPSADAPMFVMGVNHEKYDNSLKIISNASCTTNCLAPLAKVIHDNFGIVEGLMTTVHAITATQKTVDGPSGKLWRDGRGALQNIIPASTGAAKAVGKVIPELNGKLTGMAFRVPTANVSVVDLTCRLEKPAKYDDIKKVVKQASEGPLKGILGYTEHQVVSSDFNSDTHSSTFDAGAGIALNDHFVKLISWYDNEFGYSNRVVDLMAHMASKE
Sequence of UniProt Q9UET6 (Q9UET6 whole entry, looked up): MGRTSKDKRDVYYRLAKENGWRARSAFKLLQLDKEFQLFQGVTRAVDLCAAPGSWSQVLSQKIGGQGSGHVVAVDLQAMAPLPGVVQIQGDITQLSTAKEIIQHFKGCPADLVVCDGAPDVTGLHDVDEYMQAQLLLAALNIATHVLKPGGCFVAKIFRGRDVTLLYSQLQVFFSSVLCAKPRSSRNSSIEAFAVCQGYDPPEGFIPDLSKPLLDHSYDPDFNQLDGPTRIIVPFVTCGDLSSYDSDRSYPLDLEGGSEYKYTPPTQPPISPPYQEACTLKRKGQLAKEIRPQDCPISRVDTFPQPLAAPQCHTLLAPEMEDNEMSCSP
Sequence of UniProt Q9UJY4 (Q9UJY4 whole entry, looked up): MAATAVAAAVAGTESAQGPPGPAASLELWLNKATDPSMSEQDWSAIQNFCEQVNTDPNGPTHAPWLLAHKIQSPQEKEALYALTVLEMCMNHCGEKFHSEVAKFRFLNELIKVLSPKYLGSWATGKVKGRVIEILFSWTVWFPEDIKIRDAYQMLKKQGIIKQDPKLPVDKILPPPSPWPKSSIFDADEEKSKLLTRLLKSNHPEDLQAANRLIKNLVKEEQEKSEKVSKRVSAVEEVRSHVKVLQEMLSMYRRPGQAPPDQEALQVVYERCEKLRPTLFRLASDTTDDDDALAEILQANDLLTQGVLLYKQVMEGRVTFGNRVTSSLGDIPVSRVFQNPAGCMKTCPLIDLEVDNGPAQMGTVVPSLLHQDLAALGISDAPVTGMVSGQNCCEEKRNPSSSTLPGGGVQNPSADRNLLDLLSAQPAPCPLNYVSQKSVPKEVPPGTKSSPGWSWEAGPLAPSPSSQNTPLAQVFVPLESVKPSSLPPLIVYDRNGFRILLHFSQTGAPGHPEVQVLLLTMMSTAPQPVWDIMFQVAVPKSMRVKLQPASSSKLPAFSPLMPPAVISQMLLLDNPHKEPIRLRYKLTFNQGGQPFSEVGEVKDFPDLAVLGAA
Sequence of UniProt Q56P03 (Q56P03 whole entry, looked up): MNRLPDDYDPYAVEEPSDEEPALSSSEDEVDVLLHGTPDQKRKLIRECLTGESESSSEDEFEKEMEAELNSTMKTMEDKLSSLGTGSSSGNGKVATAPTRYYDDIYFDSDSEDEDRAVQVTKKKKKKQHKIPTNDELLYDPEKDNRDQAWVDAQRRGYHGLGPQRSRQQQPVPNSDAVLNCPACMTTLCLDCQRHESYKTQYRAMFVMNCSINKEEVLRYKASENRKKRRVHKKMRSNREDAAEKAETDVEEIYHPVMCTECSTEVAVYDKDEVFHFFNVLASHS
Sequence of UniProt P48507 (P48507 whole entry, looked up): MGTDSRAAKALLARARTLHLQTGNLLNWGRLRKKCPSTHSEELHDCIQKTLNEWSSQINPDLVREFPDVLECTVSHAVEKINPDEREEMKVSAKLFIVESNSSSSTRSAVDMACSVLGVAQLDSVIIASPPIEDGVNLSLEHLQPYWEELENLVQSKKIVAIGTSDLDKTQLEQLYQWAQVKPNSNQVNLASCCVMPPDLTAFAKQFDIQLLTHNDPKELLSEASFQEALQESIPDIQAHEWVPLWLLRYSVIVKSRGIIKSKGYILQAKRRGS
Sequence of UniProt O75521 (O75521 whole entry, looked up): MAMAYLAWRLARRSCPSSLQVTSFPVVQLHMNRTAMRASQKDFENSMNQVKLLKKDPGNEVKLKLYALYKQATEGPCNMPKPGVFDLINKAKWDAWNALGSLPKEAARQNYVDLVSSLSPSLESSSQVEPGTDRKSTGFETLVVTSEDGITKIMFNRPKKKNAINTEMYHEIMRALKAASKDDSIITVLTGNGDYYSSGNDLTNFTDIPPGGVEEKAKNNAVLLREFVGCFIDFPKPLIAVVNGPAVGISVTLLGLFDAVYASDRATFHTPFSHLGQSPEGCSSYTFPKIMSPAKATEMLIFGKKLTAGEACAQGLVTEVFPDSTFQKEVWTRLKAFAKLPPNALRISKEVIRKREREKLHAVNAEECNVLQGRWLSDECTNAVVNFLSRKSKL
Sequence of UniProt Q9NPA8 (Q9NPA8 whole entry, looked up): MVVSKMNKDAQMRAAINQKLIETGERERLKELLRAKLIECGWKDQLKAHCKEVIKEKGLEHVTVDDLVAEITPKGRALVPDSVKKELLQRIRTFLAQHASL
Sequence of UniProt P19525 (P19525 whole entry, looked up): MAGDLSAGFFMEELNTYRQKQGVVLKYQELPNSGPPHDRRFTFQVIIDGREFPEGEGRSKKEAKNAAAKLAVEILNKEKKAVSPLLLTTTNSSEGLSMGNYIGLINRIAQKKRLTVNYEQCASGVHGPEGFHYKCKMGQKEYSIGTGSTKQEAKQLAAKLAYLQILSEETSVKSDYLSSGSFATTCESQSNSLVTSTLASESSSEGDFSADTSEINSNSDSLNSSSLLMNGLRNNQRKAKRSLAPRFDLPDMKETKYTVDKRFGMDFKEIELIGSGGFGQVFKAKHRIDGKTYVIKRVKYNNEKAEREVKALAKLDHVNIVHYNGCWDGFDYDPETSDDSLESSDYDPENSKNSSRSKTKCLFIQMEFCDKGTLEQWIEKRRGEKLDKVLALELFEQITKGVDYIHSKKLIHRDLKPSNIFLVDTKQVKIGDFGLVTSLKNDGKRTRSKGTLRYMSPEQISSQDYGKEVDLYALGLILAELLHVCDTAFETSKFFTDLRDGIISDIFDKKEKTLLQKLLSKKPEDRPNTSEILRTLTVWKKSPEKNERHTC
Sequence of UniProt Q8TF64 (Q8TF64 whole entry, looked up): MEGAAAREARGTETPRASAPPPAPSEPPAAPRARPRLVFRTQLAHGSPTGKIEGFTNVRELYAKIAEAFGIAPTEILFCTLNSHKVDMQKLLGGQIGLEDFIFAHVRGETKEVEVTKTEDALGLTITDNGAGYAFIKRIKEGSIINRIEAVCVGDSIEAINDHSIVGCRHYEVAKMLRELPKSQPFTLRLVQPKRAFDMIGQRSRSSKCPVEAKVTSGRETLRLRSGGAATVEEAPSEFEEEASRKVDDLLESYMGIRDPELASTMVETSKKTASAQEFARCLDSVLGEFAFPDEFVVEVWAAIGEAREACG
Sequence of UniProt Q15717 (Q15717 whole entry, looked up): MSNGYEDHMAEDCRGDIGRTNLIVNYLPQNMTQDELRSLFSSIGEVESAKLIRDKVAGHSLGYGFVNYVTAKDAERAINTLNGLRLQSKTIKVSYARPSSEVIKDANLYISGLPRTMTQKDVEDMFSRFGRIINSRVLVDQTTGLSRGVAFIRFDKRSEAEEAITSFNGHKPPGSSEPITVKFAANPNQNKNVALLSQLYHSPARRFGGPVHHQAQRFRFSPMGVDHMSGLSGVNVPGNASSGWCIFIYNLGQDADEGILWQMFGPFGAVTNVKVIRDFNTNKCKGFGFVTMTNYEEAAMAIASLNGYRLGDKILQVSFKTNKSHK
Sequence of UniProt P11413 (P11413 whole entry, looked up): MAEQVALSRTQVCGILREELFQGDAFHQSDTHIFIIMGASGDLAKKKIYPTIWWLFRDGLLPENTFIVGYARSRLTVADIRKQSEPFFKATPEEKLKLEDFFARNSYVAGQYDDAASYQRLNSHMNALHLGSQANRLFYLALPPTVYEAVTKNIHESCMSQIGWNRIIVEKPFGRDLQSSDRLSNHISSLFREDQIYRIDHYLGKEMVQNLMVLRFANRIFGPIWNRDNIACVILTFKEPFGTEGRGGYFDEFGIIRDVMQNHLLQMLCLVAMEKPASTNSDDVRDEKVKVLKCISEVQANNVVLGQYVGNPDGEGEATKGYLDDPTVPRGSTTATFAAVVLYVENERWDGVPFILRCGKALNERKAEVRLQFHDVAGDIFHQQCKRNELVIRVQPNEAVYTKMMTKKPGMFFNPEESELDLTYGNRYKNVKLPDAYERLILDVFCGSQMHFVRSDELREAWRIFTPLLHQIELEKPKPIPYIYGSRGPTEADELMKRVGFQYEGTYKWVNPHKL
Sequence of UniProt Q9BQI3 (Q9BQI3 whole entry, looked up): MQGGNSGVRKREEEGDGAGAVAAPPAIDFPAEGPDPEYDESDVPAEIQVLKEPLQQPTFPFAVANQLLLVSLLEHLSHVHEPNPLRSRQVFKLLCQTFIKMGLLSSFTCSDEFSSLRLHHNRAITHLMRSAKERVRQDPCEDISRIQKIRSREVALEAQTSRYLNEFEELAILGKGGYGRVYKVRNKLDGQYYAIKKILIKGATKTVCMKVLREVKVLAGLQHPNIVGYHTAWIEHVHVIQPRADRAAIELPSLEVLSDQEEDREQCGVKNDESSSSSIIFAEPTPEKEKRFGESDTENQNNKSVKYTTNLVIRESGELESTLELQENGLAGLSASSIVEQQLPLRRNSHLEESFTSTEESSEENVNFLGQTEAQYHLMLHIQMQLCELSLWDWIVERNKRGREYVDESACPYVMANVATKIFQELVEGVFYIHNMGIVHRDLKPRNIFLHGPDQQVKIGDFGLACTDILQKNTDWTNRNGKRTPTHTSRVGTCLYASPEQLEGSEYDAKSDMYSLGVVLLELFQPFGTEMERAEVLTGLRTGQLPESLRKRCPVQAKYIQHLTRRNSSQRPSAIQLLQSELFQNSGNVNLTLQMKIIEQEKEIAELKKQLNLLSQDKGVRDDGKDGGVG
Sequence of UniProt P41567 (P41567 whole entry, looked up): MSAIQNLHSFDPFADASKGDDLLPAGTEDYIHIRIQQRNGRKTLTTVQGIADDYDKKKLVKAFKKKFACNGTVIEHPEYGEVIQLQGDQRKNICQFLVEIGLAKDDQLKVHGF

Target | log2 fold change [1] | log2 fold change [2] | log2 fold change [3] | log2 fold change [4] | log2 fold change [5] | log2 fold change [6] | log2 fold change [7] | log2 fold change [8] | log2 fold change [9] | log2 fold change [10]
GCLM (UniProt P48507) | -0.006 | -0.013 | 0.018 | -0.009 | 0.016 | -0.004 | -0.017 | 0.001 | 0.003 | -0.03
ESYT2 (UniProt H7BXI1) | -0.008 | 0.01 | -0.039 | 0.089 | 0.018 | -0.073 | 0.063 | 0.018 | -0.115 | 0.002
EIF2AK1 (UniProt Q9BQI3) | 0.142 | -0.022 | -0.036 | -0.033 | 0.06 | -0.009 | -0.009 | 0.017 | -0.068 | 0.062
FTSJ1 (UniProt Q9UET6) | 0.01 | -0.002 | -0.051 | 0.051 | -0.009 | -0.088 | -0.064 | 0.03 | 0.041 | -0.052
FYB1 isoform 3 (UniProt O15117) | 0.045 | -0.008 | -0.082 | 0.147 | 0.01 | -0.051 | 0.052 | -0.007 | -0.062 | -0.058
FAM83A (UniProt Q86UY5) | 0.012 | 0.021 | 0.086 | -0.142 | -0.047 | 0.155 | -0.013 | 0.195 | -0.053 | 0.056
DUS2 (UniProt Q9NX74) | -0.033 | 0.04 | 0.041 | -0.032 | 0.018 | -0.051 | 0.011 | -0.01 | -0.017 | -0.009
FAM114A2 (UniProt Q9NRY5) | 0.106 | -0.013 | 0.013 | -0.023 | 0.011 | 0.449 (active) | -0.108 | -0.011 | -0.121 | 0.196
EP300 (UniProt Q09472) | 0.062 | -0.078 | 0.047 | -0.101 | -0.037 | -0.047 | 0.065 | -0.016 | 0.044 | 0.089
ENY2 (UniProt Q9NPA8) | 0.025 | -0.024 | 0.031 | 0.726 (active) | 0.034 | -0.386 (active) | 0.019 | -0.021 | -0.07 | -0.529 (active)
FAM118A (UniProt Q9NWS6) | 0.02 | -0.006 | -0.054 | -0.09 | 0.019 | 0.002 | -0.016 | -0.013 | -0.059 | 0.118
ELAVL1 isoform 2 (UniProt Q15717) | 0.031 | -0.002 | -0.037 | 0.055 | 0.001 | -0.067 | -0.047 | 0.007 | -0.004 | -0.026
EXOC1 (UniProt Q9NV70) | -0.013 | 0.029 | -0.041 | 0.04 | 0.016 | -0.186 | -0.004 | 0.023 | -0.04 | 0.024
EIF1 (UniProt P41567) | 0.053 | 0.016 | 0.002 | -0.051 | 0.044 | 0.068 | -0.008 | -0.092 | 0.052 | 0.021
GGA2 (UniProt Q9UJY4) | -0.024 | -0.037 | -0.029 | 0.023 | -0.002 | -0.131 | 0.007 | -0.024 | -0.046 | -0.004
GCDH (UniProt Q92947) | 0.016 | 0.012 | -0.017 | 0.013 | 0.19 | -0.005 | 0.007 | -0.026 | 0.047 | -0.004
DST (UniProt Q03001) | -0.019 | 0.015 | -0.02 | -0.17 | 0.018 | 0.101 | 0.024 | 0.023 | -0.137 | 0.246
EIF2AK2 (UniProt P19525) | -0.003 | 0.03 | 0.12 | -0.061 | -0.036 | -0.022 | -0.009 | 0.011 | -0.036 | 0.022
GIPC3 (UniProt Q8TF64) | 0.157 | -0.055 | -0.103 | -0.033 | 0.05 | 0.124 | -0.097 | 0 | -0.035 | 0.083
FAM83D (UniProt Q9H4H8) | -0.01 | -0.024 | -0.026 | -0.021 | -0.002 | -0.018 | -0.038 | 0.009 | -0.116 | 0.031
FMNL1 isoform 3 (UniProt O95466) | 0.058 | 0.005 | -0.013 | 0.044 | 0 | -0.056 | -0.051 | 0.048 | -0.055 | 0.042
G6PD isoform 2 (UniProt P11413) | 0.018 | -0.022 | -0.03 | 0.094 | -0.023 | -0.063 | -0.003 | -0.015 | 0.037 | -0.035
FARSB (UniProt Q9NSD9) | 0.003 | -0.014 | -0.033 | 0.007 | 0.021 | -0.053 | -0.014 | 0.033 | -0.005 | -0.001
EPB41 (UniProt P11171) | -0.009 | -0.015 | -0.007 | 0.04 | -0.016 | -0.105 | 0.035 | 0.01 | -0.013 | -0.088
EFCAB14 (UniProt O75071) | -0.051 | -0.058 | 0.006 | 0.037 | 0.022 | 0.064 | 0.086 | 0.011 | -0.002 | -0.084
GAPDH (UniProt P04406) | 0.005 | -0.024 | 0.066 | 0.043 | 0.003 | -0.002 | -0.005 | -0.031 | 0.055 | -0.082
DYRK1A (UniProt Q13627) | -0.024 | -0.003 | 0.018 | 0.055 | -0.021 | -0.012 | 0.03 | -0.06 | -0.028 | -0.021
ECI2 (UniProt O75521) | -0.022 | -0.017 | 0.032 | -0.002 | 0.004 | -0.009 | 0.03 | 0.007 | -0.002 | 0.042
GGT7 (UniProt Q9UJ14) | -0.024 | -0.007 | 0.01 | 0.068 | 0.011 | 0.033 | -0.03 | -0.054 | -0.09 | 0.042
EAPP (UniProt Q56P03) | -0.033 | 0.058 | 0 | 0.03 | 0.03 | -0.157 | -0.09 | -0.058 | 0.109 | 0.128
